# Measurements reported in PubChem BioAssay (NCATS).
# Inconclusive results are not listed. Entries that show only a call come without a potency. The source made the active and inactive calls. The call rests on the fitted dose curve; in most records, active means well fitted curve in the direction sought with a large enough effect; inconclusive means small, poorly fitted or top-dose-only effect, or another doubt; inactive means no such curve, though single readings can be large; an effect the other way counts as inactive or inconclusive.
# Legend:
# [1] = test system: Zika virus NS2B-NS3 protease; assay: Primary screen GU AMC qHTS for Zika virus inhibitors (AID 1347154); further: nearly all actives have a fitted effect of over 70% in size
# Procedure, shortened: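 Unlinked Zika NS2B hydrophilic domain–NS3 protease complex at 25 nM in 10 mM Tris-HCl pH 8.0, 0.01% Tween 20, with an AMC peptide substrate. Fluorescence change (340/450 nm) over 15 min at room temperature, normalized to controls, fitted to 4-parameter Hill.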
# Furin (Homo sapiens) = Furin (Homo sapiens) (UniProt P09958); assay: Furin counterscreen qHTS for Zika virus inhibitors (AID 1347149);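 further: purified recombinant full-length human furin enzyme at 5 nM; fluorescence gain from furin cutting a BOC-RVRR-AMC peptide substrate over 15 min; top concentration of the series differs between compounds; nearly all actives have a fitted effect of over 70% in size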
# Chain of Furin (Homo sapiens) (P09958 whole entry, looked up): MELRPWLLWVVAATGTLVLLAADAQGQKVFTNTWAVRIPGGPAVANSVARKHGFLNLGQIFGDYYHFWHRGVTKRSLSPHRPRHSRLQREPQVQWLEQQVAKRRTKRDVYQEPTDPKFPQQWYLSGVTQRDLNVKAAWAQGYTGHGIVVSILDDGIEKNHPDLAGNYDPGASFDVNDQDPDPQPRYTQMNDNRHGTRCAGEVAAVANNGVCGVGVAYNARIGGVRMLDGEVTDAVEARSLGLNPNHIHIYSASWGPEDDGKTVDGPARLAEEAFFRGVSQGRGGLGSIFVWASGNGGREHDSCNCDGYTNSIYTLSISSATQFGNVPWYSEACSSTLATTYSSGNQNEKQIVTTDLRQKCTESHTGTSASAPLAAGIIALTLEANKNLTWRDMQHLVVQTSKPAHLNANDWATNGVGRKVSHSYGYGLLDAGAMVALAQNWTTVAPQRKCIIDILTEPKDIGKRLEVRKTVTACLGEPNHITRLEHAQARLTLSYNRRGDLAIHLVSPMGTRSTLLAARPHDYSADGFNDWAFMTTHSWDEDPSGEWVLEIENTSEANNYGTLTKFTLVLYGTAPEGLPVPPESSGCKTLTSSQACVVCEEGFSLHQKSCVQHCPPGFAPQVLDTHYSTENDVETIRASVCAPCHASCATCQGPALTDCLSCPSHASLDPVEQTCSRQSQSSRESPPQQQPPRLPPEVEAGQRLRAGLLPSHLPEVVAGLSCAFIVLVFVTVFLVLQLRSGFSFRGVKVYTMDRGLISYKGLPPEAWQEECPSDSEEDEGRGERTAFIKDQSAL
# Procedure, shortened: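 Fluorogenic cleavage of BOC-RVRR-AMC (2 microM final, Km ~15 µM) was monitored (ex 340, em 450 nm) at 37C after 15 min RT preincubation of 5 nM furin with compounds in HEPES pH 7.0 buffer with CaCl2 and Triton X-100. Percent inhibition was fitted to a 4-parameter Hill curve.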
# [2] = Confirmatory screen GU Rhodamine qHTS for Zika virus inhibitors qHTS (AID 1347157); further: nearly all actives have a fitted effect of over 70% in size
# Procedure, shortened: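 Compounds, tested up to 114 microM, were incubated for 15 minutes with 25 nM unlinked NS2B-NS3 protease at pH 8.0. Cleavage of 1.5 microM Rhodamine110 substrate was then followed by fluorescence for 15 minutes.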
# [3] = Confirmatory screen NINDS Rhodamine qHTS for Zika virus inhibitors (AID 1347161); further: nearly all actives have a fitted effect of over 60% in size; further: potency means the concentration at half of the fitted maximal effect
# Procedure, shortened: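 Single-chain NS2B-NS3 protease, 25 nM, pH 8.0; compounds preincubated 15 min. Activity: Rhodamine110 release from 1.5 microM substrate over 15 min, room temperature, data fitted to 4-parameter Hill.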
# [4] = qHTS of pediatric cancer cell lines to identify multiple opportunities for drug repurposing: Confirmatory screen for Saos-2 cells (AID 1347127); settings: Saos-2 osteosarcoma cell viability; further: potency means the concentration at half of the fitted maximal effect; nearly all actives have a fitted effect of over 60% in size
# Procedure, shortened: (§1)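 Viability after 48 h compound treatment at 37C, 500-1,000 cells/well, read as ATP luminescence with CellTiter-Glo. Primary screens used 11-point (MIPE, 0.78 nM-46 µM) or 8-point (NPC, 0.59 nM-46 µM) final concentrations; follow-up screens used 11-point dilutions.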
# [5] = qHTS of pediatric cancer cell lines to identify multiple opportunities for drug repurposing: Confirmatory screen for OHS-50 cells (AID 1347128);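 further: potency means the concentration at half of the fitted maximal effect; compound exposure lasted 48 h at 37 degrees C; nearly all actives have a fitted effect of over 55% in size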
# Procedure, shortened: as §1
# [6] = qHTS of pediatric cancer cell lines to identify multiple opportunities for drug repurposing: Confirmatory screen for SK-N-SH cells (AID 1347129);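 further: cells exposed to compound for 48 h before viability read; nearly all actives have a fitted effect of over 60% in size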
# Procedure, shortened: as §1
# [7] = test system: Zika virus NS2B-NS3 protease (linked construct); assay: Confirmatory screen NINDS AMC qHTS for Zika virus inhibitors (AID 1347152); settings: Purified linked NS2B-NS3, AMC substrate fluorescence; further: potency means the concentration at half of the fitted maximal effect; nearly all actives have a fitted effect of over 70% in size
# Procedure, shortened: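 Linked NS2B-NS3 1 nM, Tris pH 8.0/0.01% Tween 20; cpd 15 min RT dark; + Nle-KRR-AMC 10 µM (Km 18.3 µM); read 0 and 15 min, 340/450 nm; %inh vs controls, 4-param Hill.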
# [8] = test system: Zika virus NS2B-NS3 protease (unlinked complex); assay: Confirmatory screen GU AMC qHTS for Zika virus inhibitors (AID 1347153)
# Procedure, shortened: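 Compounds were preincubated 15 min at room temperature with 25 nM noncovalent NS2B-NS3 protease at pH 8.0; AMC substrate added at 10 microM and 15-min fluorescence gain (340/450 nm) converted to percent inhibition, fitted 4-parameter.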
# [9] = ZIKV-mCherry secondary qHTS for Zika virus inhibitors (AID 1347158); further: top concentration of the series differs between compounds
# Procedure, shortened: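 Vero, 5,000 cells/well, o/n 37 °C; cpd pin-transferred in DMSO; ZIKV-mCherry MOI 1, 48-72 h 37 °C; 32% PFA stock fix, Hoechst; imaged 10x DAPI/mCherry; mCherry+ threshold 450 RFU; % infection.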
smiles,measurement,setting,value
Cc1ccc2c(c1)c1c3n2CCNC3CCC1 (stereo not given),Potency,[1],inactive
COc1ccccc1Oc1c(NS(=O)(=O)c2ccc(C(C)(C)C)cc2)nc(-c2ncccn2)nc1OCCO,Potency,Furin (Homo sapiens),inactive
same,Potency,[1],inactive
same,outcome,[2],inactive
same,Potency,[3],inactive
CCOC(=O)[C@H](CCc1ccccc1)N[C@@H](C)C(=O)N1Cc2cc(OC)c(OC)cc2C[C@H]1C(=O)O,Potency,[1],inactive
O=C(O)CCCc1ccccc1,Potency,[1],inactive
CC(=O)OCC(=O)[C@@]1(O)CC[C@H]2[C@@H]3CCC4=CC(=O)C=C[C@]4(C)[C@@]3(F)[C@@H](O)C[C@@]21C,Potency,[4],11.7 µM (active)
same,Potency,[5],16.5 µM (active)
same,outcome,[6],inactive
same,Potency,[1],inactive
CC(C)c1cc2c(cc1S(=O)(=O)O)[C@@]1(C)CCC[C@@](C)(C(=O)O)[C@@H]1CC2,Potency,[1],inactive
O=C(O)Cn1c(C(=O)Nc2nc(-c3ccccc3Cl)cs2)cc2ccccc21,Potency,[7],21.5 µM (active)
same,Potency,[8],24.1 µM (active)
same,outcome,[9],inactive
same,Potency,[3],3.93 µM (active)
CC(=O)N[C@@H](CC(C)C)C(=O)O,Potency,[1],inactive
C[C@H]1COc2c(C3(N)CC3)c(F)cc3c(=O)c(C(=O)O)cn1c23,Potency,[1],inactive
COC(=O)N/N=C/c1c[n+]([O-])c2ccccc2[n+]1[O-],Potency,[1],inactive
Cc1cc(C)c(NC(=O)CN(CC(=O)O)CC(=O)O)c(C)c1Br,Potency,[1],inactive
CC(=O)N[C@@H](Cc1ccc(O)cc1)C(=O)O,Potency,[1],inactive
CN1C(C)(C)CCCC1(C)C,Potency,[1],inactive
O=C(NCC(O)CO)c1c(I)c(C(=O)NCC(O)CO)c(I)c(N(CCO)C(=O)CO)c1I (stereo not given),Potency,[1],inactive
CCCCCCCCCCCCCCCCN,Potency,[1],inactive
CCCC(O)C(CC)CO (stereo not given),Potency,[1],inactive
